How the values were obtained:
Assay in all cases: log2 ratio of Biotin-Ahx-Ub-VS probe labelling (fragment/DMSO); higher = less target engagement (more negative = stronger competition), active = hit call of the paper (q ≤ 0.05, log2 ratio ≤ -1)
Details in all cases: compound concentration: 200 uM; treatment time: 3 h
[1] = biological target: USP34 (UniProt Q70CQ2)
Procedure, shortened: (§1)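 Each value is an average log2 ratio of fragment to vehicle, tested by unpaired t-test. The underlying Spectronaut label-free quantities were global-median-normalised, and only proteins with ≥2 unique peptides were included. Triplicate HEK293T lysate samples (495 µg) were exposed to fragment at 200 µM or vehicle for 3 h, then to Biotin-Ahx-Ub-VS at 0.5 µM final for 1 h, before NeutrAvidin enrichment of labelled DUBs, LysC and trypsin digestion, and diaPASEF LC-MS/MS.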

[2] = biological target: T1, USP36 (UniProt Q9P275)
T1 sequence (whole entry): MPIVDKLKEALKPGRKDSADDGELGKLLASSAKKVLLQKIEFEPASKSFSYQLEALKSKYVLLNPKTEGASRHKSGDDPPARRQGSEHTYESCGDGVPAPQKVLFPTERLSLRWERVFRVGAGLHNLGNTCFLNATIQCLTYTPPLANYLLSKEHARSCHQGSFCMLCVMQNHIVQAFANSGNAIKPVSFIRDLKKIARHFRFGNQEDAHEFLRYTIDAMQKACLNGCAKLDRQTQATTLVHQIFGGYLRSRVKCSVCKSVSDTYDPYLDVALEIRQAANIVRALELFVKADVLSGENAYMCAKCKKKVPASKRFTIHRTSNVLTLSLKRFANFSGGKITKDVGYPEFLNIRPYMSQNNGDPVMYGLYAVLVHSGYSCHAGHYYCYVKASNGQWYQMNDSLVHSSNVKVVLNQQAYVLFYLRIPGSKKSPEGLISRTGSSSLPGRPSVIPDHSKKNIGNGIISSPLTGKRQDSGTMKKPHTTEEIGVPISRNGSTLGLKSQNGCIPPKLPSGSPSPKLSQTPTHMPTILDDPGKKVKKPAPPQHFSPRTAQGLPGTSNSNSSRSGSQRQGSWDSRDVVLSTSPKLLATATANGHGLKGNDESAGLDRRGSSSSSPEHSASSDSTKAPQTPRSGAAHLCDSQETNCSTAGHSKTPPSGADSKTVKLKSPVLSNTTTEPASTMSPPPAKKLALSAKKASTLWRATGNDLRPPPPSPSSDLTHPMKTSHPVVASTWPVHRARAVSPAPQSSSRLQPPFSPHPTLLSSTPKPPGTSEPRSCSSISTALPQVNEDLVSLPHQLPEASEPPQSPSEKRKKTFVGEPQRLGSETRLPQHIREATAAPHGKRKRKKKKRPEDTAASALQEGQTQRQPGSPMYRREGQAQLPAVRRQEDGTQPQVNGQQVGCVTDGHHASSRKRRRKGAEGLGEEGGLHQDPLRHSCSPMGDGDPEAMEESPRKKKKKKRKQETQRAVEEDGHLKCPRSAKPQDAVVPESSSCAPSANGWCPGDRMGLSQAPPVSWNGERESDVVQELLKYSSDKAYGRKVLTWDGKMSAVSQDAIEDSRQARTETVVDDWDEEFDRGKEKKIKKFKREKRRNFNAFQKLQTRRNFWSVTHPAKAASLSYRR
Procedure, shortened: as §1

[3] = biological target: T2, USP38 (UniProt Q8NB14)
T2 sequence (whole entry): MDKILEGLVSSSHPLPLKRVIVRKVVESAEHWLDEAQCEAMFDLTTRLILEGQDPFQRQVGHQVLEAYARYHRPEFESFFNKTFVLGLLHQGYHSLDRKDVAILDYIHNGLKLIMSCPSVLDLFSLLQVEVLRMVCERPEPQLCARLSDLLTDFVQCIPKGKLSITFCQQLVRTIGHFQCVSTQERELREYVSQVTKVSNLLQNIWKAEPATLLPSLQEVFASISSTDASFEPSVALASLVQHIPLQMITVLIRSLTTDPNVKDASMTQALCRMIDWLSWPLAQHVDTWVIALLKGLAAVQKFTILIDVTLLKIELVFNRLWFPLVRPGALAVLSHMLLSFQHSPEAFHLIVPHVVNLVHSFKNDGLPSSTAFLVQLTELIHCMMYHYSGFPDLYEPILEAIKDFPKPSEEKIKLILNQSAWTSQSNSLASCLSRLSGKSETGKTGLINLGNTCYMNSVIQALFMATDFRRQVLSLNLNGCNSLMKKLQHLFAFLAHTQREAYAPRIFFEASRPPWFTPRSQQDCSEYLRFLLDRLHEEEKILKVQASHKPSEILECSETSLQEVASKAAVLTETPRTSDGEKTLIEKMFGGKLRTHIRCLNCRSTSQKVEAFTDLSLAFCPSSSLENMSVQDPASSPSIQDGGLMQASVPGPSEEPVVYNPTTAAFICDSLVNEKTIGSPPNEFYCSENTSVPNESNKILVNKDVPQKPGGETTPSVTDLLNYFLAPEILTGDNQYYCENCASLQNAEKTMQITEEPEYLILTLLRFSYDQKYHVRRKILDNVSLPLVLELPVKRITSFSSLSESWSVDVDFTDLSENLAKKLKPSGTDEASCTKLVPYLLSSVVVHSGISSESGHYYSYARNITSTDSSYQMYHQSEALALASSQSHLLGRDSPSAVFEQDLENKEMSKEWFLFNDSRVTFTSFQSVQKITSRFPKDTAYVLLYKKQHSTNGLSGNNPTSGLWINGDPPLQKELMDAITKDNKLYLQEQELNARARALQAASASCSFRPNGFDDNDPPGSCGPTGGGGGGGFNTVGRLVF
Procedure, shortened: as §1

[4] = biological target: T3, USP39 (UniProt Q53GS9)
T3 sequence (whole entry): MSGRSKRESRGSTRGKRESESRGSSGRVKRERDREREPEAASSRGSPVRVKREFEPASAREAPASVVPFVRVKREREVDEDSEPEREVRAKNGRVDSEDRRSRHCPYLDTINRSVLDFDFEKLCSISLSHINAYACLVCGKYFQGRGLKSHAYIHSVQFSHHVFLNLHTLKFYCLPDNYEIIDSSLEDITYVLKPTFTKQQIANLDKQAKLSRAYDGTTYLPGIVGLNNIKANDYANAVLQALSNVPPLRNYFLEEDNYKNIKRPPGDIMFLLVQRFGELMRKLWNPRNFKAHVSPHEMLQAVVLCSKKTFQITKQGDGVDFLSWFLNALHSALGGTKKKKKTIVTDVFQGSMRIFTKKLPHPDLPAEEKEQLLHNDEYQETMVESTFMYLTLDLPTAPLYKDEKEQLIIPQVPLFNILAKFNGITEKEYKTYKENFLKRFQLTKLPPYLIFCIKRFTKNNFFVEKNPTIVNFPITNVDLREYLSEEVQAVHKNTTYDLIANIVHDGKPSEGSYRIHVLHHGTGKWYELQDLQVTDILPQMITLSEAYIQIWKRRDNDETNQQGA
Procedure, shortened: as §1

[5] = biological target: T4, USP4 (UniProt Q13107)
T4 sequence (whole entry): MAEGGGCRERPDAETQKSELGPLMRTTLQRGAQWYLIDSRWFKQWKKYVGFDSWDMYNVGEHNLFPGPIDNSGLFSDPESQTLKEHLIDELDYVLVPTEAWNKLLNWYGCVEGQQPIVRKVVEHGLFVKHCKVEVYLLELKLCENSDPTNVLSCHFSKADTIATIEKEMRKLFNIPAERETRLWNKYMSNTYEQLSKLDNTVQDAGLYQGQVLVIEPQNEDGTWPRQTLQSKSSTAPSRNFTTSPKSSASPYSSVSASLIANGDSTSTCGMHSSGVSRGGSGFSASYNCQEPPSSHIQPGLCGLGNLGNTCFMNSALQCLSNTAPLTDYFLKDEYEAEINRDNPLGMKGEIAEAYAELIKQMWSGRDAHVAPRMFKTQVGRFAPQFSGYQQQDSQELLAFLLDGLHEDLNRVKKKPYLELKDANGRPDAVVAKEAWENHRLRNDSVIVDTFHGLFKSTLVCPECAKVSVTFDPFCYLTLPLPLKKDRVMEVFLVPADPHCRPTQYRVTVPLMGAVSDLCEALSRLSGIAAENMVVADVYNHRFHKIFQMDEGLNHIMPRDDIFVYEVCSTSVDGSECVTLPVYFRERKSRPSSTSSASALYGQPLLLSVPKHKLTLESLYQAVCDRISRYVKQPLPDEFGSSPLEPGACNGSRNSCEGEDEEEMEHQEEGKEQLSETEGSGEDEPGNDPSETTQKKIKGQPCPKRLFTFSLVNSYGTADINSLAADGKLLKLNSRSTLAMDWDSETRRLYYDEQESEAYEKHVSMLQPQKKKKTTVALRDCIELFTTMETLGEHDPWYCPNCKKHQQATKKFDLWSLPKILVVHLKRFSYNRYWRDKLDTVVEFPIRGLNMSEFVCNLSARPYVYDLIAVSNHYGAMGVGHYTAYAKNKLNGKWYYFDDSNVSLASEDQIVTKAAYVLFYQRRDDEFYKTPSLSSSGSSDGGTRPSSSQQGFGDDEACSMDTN
Procedure, shortened: as §1

Measured: log2 ratio of Biotin-Ahx-Ub-VS probe labelling

Chain of USP34 (Q70CQ2 whole entry, the tested form may be a part): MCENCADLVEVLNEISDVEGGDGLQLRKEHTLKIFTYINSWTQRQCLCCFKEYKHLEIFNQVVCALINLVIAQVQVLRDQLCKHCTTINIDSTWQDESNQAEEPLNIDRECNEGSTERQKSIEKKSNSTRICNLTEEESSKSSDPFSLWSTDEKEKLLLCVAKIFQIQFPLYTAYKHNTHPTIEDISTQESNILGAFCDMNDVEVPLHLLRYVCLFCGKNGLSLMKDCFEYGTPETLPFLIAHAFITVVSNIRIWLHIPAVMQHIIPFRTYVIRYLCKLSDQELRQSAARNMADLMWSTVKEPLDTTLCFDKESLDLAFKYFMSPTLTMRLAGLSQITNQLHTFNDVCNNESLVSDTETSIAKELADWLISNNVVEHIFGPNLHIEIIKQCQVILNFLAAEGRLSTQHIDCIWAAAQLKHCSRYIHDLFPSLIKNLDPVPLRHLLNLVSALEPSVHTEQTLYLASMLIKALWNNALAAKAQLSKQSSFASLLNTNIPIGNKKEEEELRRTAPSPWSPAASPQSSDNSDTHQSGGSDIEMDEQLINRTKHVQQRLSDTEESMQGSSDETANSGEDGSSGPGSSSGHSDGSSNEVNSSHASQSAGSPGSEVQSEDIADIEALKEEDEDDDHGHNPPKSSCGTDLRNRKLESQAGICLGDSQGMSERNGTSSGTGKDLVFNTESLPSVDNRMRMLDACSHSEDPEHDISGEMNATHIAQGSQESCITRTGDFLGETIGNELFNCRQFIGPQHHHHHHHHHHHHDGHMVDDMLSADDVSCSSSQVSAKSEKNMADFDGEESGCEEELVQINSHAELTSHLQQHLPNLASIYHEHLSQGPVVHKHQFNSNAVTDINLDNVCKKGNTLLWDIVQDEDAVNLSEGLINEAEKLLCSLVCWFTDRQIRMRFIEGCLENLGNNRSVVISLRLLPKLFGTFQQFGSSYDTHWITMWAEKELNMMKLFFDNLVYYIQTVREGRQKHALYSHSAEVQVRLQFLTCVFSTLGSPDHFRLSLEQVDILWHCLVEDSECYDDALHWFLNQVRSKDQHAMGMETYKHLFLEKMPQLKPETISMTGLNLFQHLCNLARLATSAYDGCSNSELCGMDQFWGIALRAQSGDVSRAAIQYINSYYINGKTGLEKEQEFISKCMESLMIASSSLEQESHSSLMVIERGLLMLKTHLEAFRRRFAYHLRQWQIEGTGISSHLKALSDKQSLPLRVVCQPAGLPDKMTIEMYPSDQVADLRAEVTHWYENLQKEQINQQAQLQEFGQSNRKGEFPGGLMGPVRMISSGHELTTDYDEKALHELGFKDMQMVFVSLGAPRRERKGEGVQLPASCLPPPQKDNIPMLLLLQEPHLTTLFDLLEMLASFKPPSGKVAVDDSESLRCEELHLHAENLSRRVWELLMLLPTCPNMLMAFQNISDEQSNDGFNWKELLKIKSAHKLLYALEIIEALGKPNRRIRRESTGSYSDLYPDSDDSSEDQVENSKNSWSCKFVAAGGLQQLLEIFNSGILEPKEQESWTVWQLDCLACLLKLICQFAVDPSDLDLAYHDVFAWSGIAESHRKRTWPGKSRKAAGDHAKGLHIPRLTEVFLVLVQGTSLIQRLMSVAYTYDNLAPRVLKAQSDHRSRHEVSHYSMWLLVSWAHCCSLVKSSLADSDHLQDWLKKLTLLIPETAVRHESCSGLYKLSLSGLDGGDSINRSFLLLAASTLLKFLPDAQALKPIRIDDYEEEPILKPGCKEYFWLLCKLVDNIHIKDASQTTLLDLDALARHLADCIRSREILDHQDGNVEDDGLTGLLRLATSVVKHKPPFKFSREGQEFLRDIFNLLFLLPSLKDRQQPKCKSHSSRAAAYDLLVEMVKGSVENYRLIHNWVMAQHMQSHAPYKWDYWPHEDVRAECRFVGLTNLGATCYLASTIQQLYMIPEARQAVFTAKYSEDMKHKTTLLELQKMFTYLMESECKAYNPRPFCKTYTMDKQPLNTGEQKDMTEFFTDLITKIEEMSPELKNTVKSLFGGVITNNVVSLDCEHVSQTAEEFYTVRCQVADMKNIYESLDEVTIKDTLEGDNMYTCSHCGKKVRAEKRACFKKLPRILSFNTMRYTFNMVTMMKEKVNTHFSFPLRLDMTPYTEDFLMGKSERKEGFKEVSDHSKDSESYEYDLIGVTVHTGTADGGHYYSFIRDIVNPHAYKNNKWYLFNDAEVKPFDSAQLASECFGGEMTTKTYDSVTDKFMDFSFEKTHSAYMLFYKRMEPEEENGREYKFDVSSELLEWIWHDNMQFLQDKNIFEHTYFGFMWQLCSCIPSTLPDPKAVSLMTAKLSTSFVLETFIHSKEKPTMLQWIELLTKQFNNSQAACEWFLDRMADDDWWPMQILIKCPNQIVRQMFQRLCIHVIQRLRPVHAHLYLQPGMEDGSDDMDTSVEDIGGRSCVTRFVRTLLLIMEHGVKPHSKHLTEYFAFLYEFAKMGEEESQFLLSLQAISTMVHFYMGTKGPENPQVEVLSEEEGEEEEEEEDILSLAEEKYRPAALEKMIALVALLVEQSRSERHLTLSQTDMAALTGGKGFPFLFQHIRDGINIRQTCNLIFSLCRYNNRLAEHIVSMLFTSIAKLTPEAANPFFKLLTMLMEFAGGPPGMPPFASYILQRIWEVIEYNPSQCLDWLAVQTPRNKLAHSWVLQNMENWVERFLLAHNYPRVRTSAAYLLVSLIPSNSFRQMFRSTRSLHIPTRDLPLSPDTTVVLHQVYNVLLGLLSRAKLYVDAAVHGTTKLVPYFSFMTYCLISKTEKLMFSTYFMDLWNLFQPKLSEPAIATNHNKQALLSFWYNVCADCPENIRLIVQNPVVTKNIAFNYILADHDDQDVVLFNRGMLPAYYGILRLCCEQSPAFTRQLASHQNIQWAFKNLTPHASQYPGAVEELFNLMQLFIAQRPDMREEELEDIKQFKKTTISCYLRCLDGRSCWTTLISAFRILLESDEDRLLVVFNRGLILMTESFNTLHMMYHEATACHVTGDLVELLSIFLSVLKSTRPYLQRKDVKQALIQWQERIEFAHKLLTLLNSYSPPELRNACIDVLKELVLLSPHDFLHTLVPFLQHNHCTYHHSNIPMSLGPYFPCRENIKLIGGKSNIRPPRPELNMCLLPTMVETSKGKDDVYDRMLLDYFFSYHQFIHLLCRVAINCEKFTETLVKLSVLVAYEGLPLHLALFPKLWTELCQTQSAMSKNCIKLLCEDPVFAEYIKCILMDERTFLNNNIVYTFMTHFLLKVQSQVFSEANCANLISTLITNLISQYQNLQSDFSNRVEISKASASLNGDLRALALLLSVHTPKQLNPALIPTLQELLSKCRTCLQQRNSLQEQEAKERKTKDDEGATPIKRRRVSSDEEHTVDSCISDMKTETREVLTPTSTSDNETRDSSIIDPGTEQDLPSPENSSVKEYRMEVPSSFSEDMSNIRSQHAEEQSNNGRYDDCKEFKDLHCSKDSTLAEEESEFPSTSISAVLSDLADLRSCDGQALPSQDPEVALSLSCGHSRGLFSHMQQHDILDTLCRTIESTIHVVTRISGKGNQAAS

Cc1ccc(N(CCC#N)C(=O)CCl)cc1C
inactive: [1] -0.0882 | [2] -0.062 | [3] -0.15 | [4] 0.18 | [5] 0.0498

Source: the supplement of paper PMC11732987, “Enantioselective OTUD7B fragment discovery through chemoproteomics screening and high-throughput optimisation” (Communications Chemistry, 2025)
